PubChem BioAssay AID1508600 (Functional Genomics Laboratory (NCATS/FGL), 2020)
Hit rate of the full screen: of about 53,000 sequences, about 3,700 (7%) were called active.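 The calls were made as follows: active = gene knockdowns whose robust z-score for IL-1 alpha signal is at least 2 or at most -2, so actives lie on both sides; inactive = the rest.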 The sample as a whole holds a higher share of actives than the screen did.

test: Components of the Cytosolic LPS Sensing Pathway: Gene Identification via Genome-wide siRNA Screen; conditions: RAW264.7 macrophages, IL-1a HTRF, actives lie on both sides, screened at 100 nM (by protocol), cells primed 5 h with Pam3CSK4 first;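 also: robust z of the log signal after scaling to non-targeting control siRNA wells of the plate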
Method in brief: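 RAW264.7 mouse macrophages reverse-transfected with single siRNAs (100 nM final) for 48h, primed with Pam3CSK4 for 5 hours, then transfected with LipidA for 24 hour. Supernatant IL-1a read by HTRF; values normalized to negative-control median, log-transformed robust z-scores.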

| Sequence | z-score |
| --- | --- |
| CCACAGAUUACAUUUAUCCTT against Sephs1 | -1.19 (inactive) |
| CGUGGAGCUACCAUAUAGGTT against Mob3b | 0.581 (inactive) |
| GGUUAAGAUUCCAGAGCCATT against Prune1 | -0.297 (inactive) |
| GGAUUUCCCAUCAAAGACGTT against Serpinf2 | 0.155 (inactive) |
| CCCUCCAGUAAAUUUUAAGTT against Sox6 | 1.7 (inactive) |
| CGGGUUCCCAGGAAUUAAGTT against Col4a6 | 0.304 (inactive) |
| CGACUUCACCUUAUUCCUGTT against Nle1 | 0.811 (inactive) |
| GGAAAAAAGAUGAAUUGCCTT against Cbx8 | 1.63 (inactive) |
| GCACGGAGCCAAAUAAUCUTT against Rpl28 | 2.07 (active) |
| CCAUUGUGUGGUACUUAAATT against Mrm3 | 0.448 (inactive) |
| GGAACUUCUACAGUCCUCCTT against Parp16 | 0.193 (inactive) |
| CGAACACUCGUUAAAGAAATT against Krt23 | 0.247 (inactive) |
| CGUAUGGAGUCCAUUACUATT against Frmd4b | 0.341 (inactive) |
| CCAGAUGCUCGAUUCAGUGTT against Crim1 | -0.44 (inactive) |
| GGAUCUGGUACCCACCCAATT against Jak2 | -1.63 (inactive) |
| GCUUUAGAUACGUGAUUAGTT against Desi2 | -0.125 (inactive) |
| GGUGCAACACUCUCUAUUUTT against Afap1l1 | 0.963 (inactive) |
| GCGGAAUUUGGUUUCUAUUTT against Etv2 | -0.432 (inactive) |
| GCAGUUUUGGGCAAUACCUTT against Olfr358 | 1.22 (inactive) |
| GGACUUGAUCCCAAAGCUGTT against Mrpl17 | -1.21 (inactive) |
| GCAUCAUUAAGUGCUACCGTT against Pcdhac2 | -0.263 (inactive) |
| GGUAAAAUGAUCCUUAGAATT against Pcdh15 | 0.145 (inactive) |

| Sequence | z-score |
| --- | --- |
| GGGCAAGAACAACUCACUUTT against 4933404G15Rik | -2.93 (active) |
| CCAACUAAGUGAAAUUCCATT against Aspn | -1.26 (inactive) |
| GGUCAAUUUGGUUUGUGAATT against Cenpa | -0.374 (inactive) |
| CGAUGUAAGGAAAGAAAGGTT against Cd14 | -1.47 (inactive) |
| GGACUGUGCAGUUAUUGUCTT against Psma6 | -2.17 (active) |
| GGAAACGAUGAAGAACAAATT against 4933427D06Rik | -0.714 (inactive) |
| CCUACAGCAACCAUAAGGATT against Plch2 | -1.6 (inactive) |
| CGAUCGAAUCCUUAAGUACTT against Ttll1 | -0.0193 (inactive) |
| CCUAGACUUGAACAAACACTT against Lsm12 | -2.11 (active) |
| GGACACAGACAUCCUCUUGTT against Sult5a1 | 1.04 (inactive) |
| GGAUCAGGAAGGAUUCGGATT against Zfp84 | -1.01 (inactive) |
| GGAGGCACAGAGAUUGAAGTT against Sry | 0.247 (inactive) |
| CCGCUGUUUUCAACUGUGCTT against Asb10 | -0.773 (inactive) |
| GGAAAAAAGGUCUGUAAAUTT against Ubl4b | 0.223 (inactive) |
| GGGCAGUCUGAUAGAGGAUTT against Adam30 | -0.632 (inactive) |
| GGCUUCUAAGCAUACUCAGTT against Iqsec1 | -0.257 (inactive) |
| GGAGCUUGCCAUAUUCCUCTT against Leprotl1 | 0.915 (inactive) |
| GGUUAGCCAGCUGAAUCAATT against Cxxc4 | 1.89 (inactive) |
| GGCUGCUUUCUGAUGGUCATT against Marchf3 | 0.595 (inactive) |
| GCGAUUUGUGGUUCUCAUATT against Rnf103 | -0.559 (inactive) |
| GGCGAUCCUUACUCCAAUGTT against Zfp90 | 0.143 (inactive) |
| GGGACCGUGAAGAAAAUUUTT against Tmed11 | -0.926 (inactive) |

| Sequence | z-score |
| --- | --- |
| GGUCCUAUUUCGGAGCUUUTT against Tnfsf14 | 0.365 (inactive) |
| GGAACCGCUGAUGCUUAAGTT against Ctsl | -0.726 (inactive) |
| GCCAGAUCUUUAUAUCCCGTT against Gdi2 | -0.094 (inactive) |
| GGCCUUCACGUCUGGAAAUTT against Cnot10 | -0.163 (inactive) |
| GGUCUCUGUUGCUUUGACUTT against Tgoln1 | 4.13 (active) |
| GCGAUUACUACUUGAAACUTT against Fa2h | -0.384 (inactive) |
| GGCACAUCACUGCUUACCUTT against Rce1 | -1.73 (inactive) |
| GGUCAUGGUUAUUUUGUUATT against Plekhg2 | 0.929 (inactive) |
| CGUGGUCUCGGACACUUUCTT against Hcn2 | -0.096 (inactive) |
| GGAACCUACUUGUUACCUUTT against Nlrp5 | 0.731 (inactive) |
| CCUGUUUAGCAUCUGGGAGTT against Gpr1 | 6.24 (active) |
| GCAUUUGUGGCCUAUGCUCTT against Naprt | -2.16 (active) |
| GCUGAUGGACAAAUUCCACTT against Rapgef1 | 0.505 (inactive) |
| CCGAAGCCUUGAAAGCAGUTT against Shq1 | 0.302 (inactive) |
| GGCAGUACUGUCCAGAUGATT against Gsdma2 | -2.12 (active) |
| CCGAAAAUGAGAUAAAGUCTT against Polr2k | -1.88 (inactive) |
| GCCAAGGUGGAAUUUUUGGTT against Gpx8 | 0.139 (inactive) |
| GGAGCUGUCAUUUAAGAAATT against Sorbs2 | 2.42 (active) |
| GGACAGCAGUUUUUACUAGTT against Mllt10 | 0.907 (inactive) |
| CCUGUCAUCACACUCGAGGTT against Coro6 | -0.00248 (inactive) |
| GGUUAUAGACAAGAUCGAUTT against Comp | 0.536 (inactive) |
| GCUCAGUGGACAUGCUCUATT against Hpse | -0.502 (inactive) |

| Sequence | z-score |
| --- | --- |
| GGGCCUUCAAAAAACUGCCTT against Eva1b | 1.75 (inactive) |
| GGGAAUGGAGGUCCAGAUUTT against Spatc1l | -2.33 (active) |
| CGGGUAAUAUUCUUUUCAATT against Rex2 | 1.76 (inactive) |
| GCAUUCAGAAAGUGUAUAATT against Tspan3 | -0.0953 (inactive) |
| GGCUGAUUCAUUUGGGAACTT against Olfr9 | 0.805 (inactive) |
| CCAAGAAUGUUUCCAUGUUTT against Slc12a5 | -1.68 (inactive) |
| GGACCAAAUCCUCUGAUUCTT against Bud13 | 2.74 (active) |
| GGCCCUAGAUAUUGAUUUUTT against Rbp2 | -0.338 (inactive) |
| GGAAGUCUAUGGUUUUUAGTT against Csnk2b | 2.97 (active) |
| GGGAUUUCUUACCCUGUUUTT against Prr7 | -0.222 (inactive) |
| GGCUAACACUUAAAUUAGCTT against Atoh8 | 0.00248 (inactive) |
| GCUUGGACUGGAGUGAAGCTT against Map6d1 | -2.4 (active) |
| GGCCGAUUCCAUUGUACAGTT against Fam177a | 3.54 (active) |
| GGAAGAGAGCGAUUAAAUUTT against Rsrc2 | 0.839 (inactive) |
| CUUAGUGCUCUGGGAGCAGTT against Ms4a5 | 0.487 (inactive) |
| GGCUGAAGCUCGACUGAAGTT against Abcf3 | 2.35 (active) |
| GGGAGAUUGCAUUUGGAGCTT against Olfr678 | 0.317 (inactive) |
| GGCUUGCUGAUUAAAGAUGTT against Strbp | -0.544 (inactive) |
| GGUUUUAAGUUCUAGGGAATT against Olfr1288 | -0.599 (inactive) |
| GCAUACAAAUGCACAUUGATT against Lsg1 | 2.69 (active) |
| GGACGUGAAGUGAAGUCAUTT against 1810009N02Rik | -0.626 (inactive) |
| CGCAGUGAGGAGUAUGAAGTT against Nin | 3.53 (active) |

| Sequence | z-score |
| --- | --- |
| AGACUGGGUUGUGAAGAUATT against 4930563M21Rik | -1.68 (inactive) |
| GGUCUUCAACAACAUUAUCTT against Hid1 | 1 (inactive) |
| GGACAUUUCACAAGUCAAATT against Eloc | 1.81 (inactive) |
| GGUGACUGGUAAAUGCCAGTT against Olfr1502 | -0.428 (inactive) |
| GGUGAAGAGCUUCUUGAUCTT against Zfyve27 | -0.362 (inactive) |
| GCGGCACUUUAUCAUUAUCTT against Hint3 | 0.398 (inactive) |
| GAGGGUGUGCAUUCUUCUATT against Olfr1242 | -0.766 (inactive) |
| GCUAAGUCGGAGCAGUUUUTT against Clba1 | 2.07 (active) |
| GGCUAAAUCUCACACUCCATT against Mzb1 | -2.18 (active) |
| GGACACAAGCCUAUUCCAATT against Rffl | 1.59 (inactive) |
| CCUUGGUGGUCUGAAAUAATT against Cyp4a31 | -0.159 (inactive) |
| GCAGAAGUGCUAUUCUUGUTT against Cnbp | 0.108 (inactive) |
| GGAAACCUGAUGAUCUUUUTT against Olfr421-ps1 | -1.27 (inactive) |
| GGAACAACGGAAAAGCGAGTT against Ankrd1 | 1.25 (inactive) |
| CCCAGUGGUUUUAAAGCAUTT against Commd3 | -1.64 (inactive) |
| ACCUGAAUUUGGUGACUGATT against Rdh18-ps | 0.368 (inactive) |
| CGACGAAGUGGUCGGAAUUTT against Cryzl1 | 2.1 (active) |
| CGGUGAUAACAGACAUUAATT against Aldh8a1 | -0.561 (inactive) |
| GCUUGUUGGUGGUCUCCUGTT against Spink7 | -2.28 (active) |
